The values below come from the supplement of paper PMC6522484.

± gives the standard deviation of the averaged measurements.

Assay [1] has as its system DLD1. In words: cell viability (CellTiter-Glo) relative to plate median (fraction of plate median); higher = more viable cells. As to conditions: 5 µM; treatment time 24 h; reporter: 7TFP. The procedure, abridged: (§1)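 Two independent replicates were averaged for each reported value. Library compounds were applied at a final 5 µM for 24 h to colorectal cancer cell lines stably expressing lentiviral TCF/Wnt firefly luciferase reporters. Firefly luciferase or CellTiterGlo luminescence from each well was normalised to the plate median.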
A general note: In ATP-based viability assays light output follows the ATP content of the culture.

Another assay deals with HCT116. The description is as above. To be noted: 5 µM; treatment time 24 h; reporter: TCF4/Wnt. The method in brief: as §1
The subject of assay [2] is SW480. The assay is described as above. To be noted: 5 µM; treatment time 24 h; reporter: 7TFP. The method in brief: as §1
The subject of assay [3] is DLD1. Nature of the assay: TCF/Wnt firefly luciferase reporter signal relative to plate median (fraction of plate median); higher = higher Wnt reporter signal. As to conditions: 5 µM; treatment time 24 h; reporter: 7TFP. The procedure, abridged:
as §1

Assay [4] concerns SW480. The description is as above. As to conditions: 5 µM; treatment time 24 h; reporter: 7TFP. The procedure, abridged:
as §1

Take `C#C[C@]1(O)CC[C@H]2[C@@H]3CCC4=C(CCC(=O)C4)[C@H]3CC[C@@]21C`: the cell viability is 0.905 ± 0.022 in the assay with DLD1 [1], 0.974 ± 0.14 with HCT116 and 0.913 ± 0.014 with SW480 [2]. Besides, the “TCF/Wnt firefly luciferase reporter signal” value amounted to 1.07 ± 0.13 with DLD1 [3] and 1.07 ± 0.057 in the assay on SW480 [4].

For `O=C1C[C@@H](c2ccc(O)cc2)Oc2cc(O)cc(O)c21`, the values for the cell viability with DLD1 [1], with HCT116 and in the assay with SW480 [2] were 1.045 ± 0.0071, 1.055 ± 0.0071 and 1.03, respectively. Besides, the “TCF/Wnt firefly luciferase reporter signal” value in the assay with DLD1 [3] turned out to be 1.015 ± 0.0071; with SW480 [4], 1.04 ± 0.021.

Consider `N[C@@H](C(=O)O)[C@@H](O)[C@H](O)[C@H](O)CO`, for which the cell viability worked out at 0.989 ± 0.073 in the assay with DLD1 [1], 0.95 ± 0.021 in the assay with HCT116 and 1.01 ± 0.02 in the assay on SW480 [2]. Besides, the “TCF/Wnt firefly luciferase reporter signal” value was determined as 1 ± 0.14 with DLD1 [3] and 0.996 ± 0.034 in the assay with SW480 [4].

For the compound `CN[C@@H]1[C@H](O[C@H]2[C@H](O[C@H]3[C@H](O)[C@@H](O)[C@H](N=C(N)N)[C@@H](O)[C@@H]3N=C(N)N)O[C@@H](C)[C@]2(O)C=O)O[C@@H](CO)[C@H](O)[C@H]1O`, the cell viability in the assay with DLD1 [1] was determined as 0.962 ± 0.097; with HCT116 it was 0.936 ± 0.044; in the assay on SW480 [2] it was 1.07 ± 0.078. In addition, the results for the “TCF/Wnt firefly luciferase reporter signal” value in the assay with DLD1 [3] and in the assay on SW480 [4] were 0.817 ± 0.0014 and 0.935 ± 0.0028, respectively.

On to `CC[C@@H](C(=O)[C@@H](C)[C@@H](O)[C@H](C)CCc1ccc(C)c(O)c1C(=O)O)[C@H]1O[C@](CC)([C@H]2CC[C@](O)(CC)[C@H](C)O2)C[C@@H]1C`, for which the values for the cell viability with DLD1 [1], in the assay on HCT116 and in the assay on SW480 [2] were 0.985 ± 0.013, 1.03 ± 0.098 and 1.02 ± 0.014, respectively. In addition, the “TCF/Wnt firefly luciferase reporter signal” value in the assay on DLD1 [3] worked out at 1.23 ± 0.099; in the assay with SW480 [4], 1.03 ± 0.12.

As to `C[C@]12C=CC(=O)C=C1CC[C@@H]1[C@@H]2[C@@H](O)C[C@@]2(C)[C@H]1CC[C@]2(O)C(=O)COP(=O)(O)O`, the cell viability in the assay on DLD1 [1] came to 1.04 ± 0.021; in the assay with HCT116, 1; in the assay on SW480 [2], 0.943 ± 0.033. Besides, the “TCF/Wnt firefly luciferase reporter signal” value in the assay with DLD1 [3] was 1.04 ± 0.14; in the assay on SW480 [4], 1.06 ± 0.014.

`CN1CCN(CC(=O)N2c3ccccc3C(=O)Nc3cccnc32)CC1`: the values for the cell viability in the assay with DLD1 [1], in the assay with HCT116 and in the assay on SW480 [2] were 0.944 ± 0.022, 1 ± 0.067 and 0.9405 ± 0.0035, respectively. For the same compound, the “TCF/Wnt firefly luciferase reporter signal” value with DLD1 [3] was 0.796 ± 0.014; in the assay on SW480 [4], 0.813 ± 0.0099.

In the case of `COc1cc(-c2cc(=O)c3c(O)c(OC)c(OC)c(OC)c3o2)cc(OC)c1OC`, the cell viability in the assay with DLD1 [1] turned out to be 0.948 ± 0.073; with HCT116, 1.06 ± 0.098; in the assay on SW480 [2], 0.956 ± 0.02. Further, the figures for the “TCF/Wnt firefly luciferase reporter signal” value in the assay on DLD1 [3] and in the assay on SW480 [4] were 1.02 ± 0.028 and 0.936 ± 0.021, respectively.

For the compound `C[C@@H]1C(=O)O[C@H]2C[C@@]34[C@H]5C[C@@H](C(C)(C)C)[C@]36[C@@H](OC(=O)[C@@H]6O)O[C@@]4(C(=O)O5)[C@]21O`, the cell viability in the assay on DLD1 [1] was 1.07 ± 0.021; in the assay with HCT116, 1.11 ± 0.064; in the assay on SW480 [2], 0.99 ± 0.015. For the same compound, the “TCF/Wnt firefly luciferase reporter signal” value was found to be 1.15 ± 0.021 in the assay on DLD1 [3] and 1.03 ± 0.11 with SW480 [4].

Turning to `CC(=O)O[C@H]1C[C@@]2(C)[C@H](c3ccoc3)OC(=O)[C@H]3O[C@]32[C@@]2(C)C1[C@]1(C)C(C[C@H]2OC(C)=O)C(C)(C)[C@H](OC(C)=O)C[C@@H]1OC(C)=O` (stereo partly drawn) [11alpha-ACETOXYKHIVORIN], the cell viability in the assay on DLD1 [1] came out at 0.973 ± 0.014; with HCT116, 0.895 ± 0.088; in the assay with SW480 [2] it was 0.941 ± 0.013. Also, the “TCF/Wnt firefly luciferase reporter signal” value is 1 ± 0.14 in the assay with DLD1 [3] and 1.05 ± 0.11 in the assay on SW480 [4].

Regarding `CCCCCC1C(=O)CCC1CC(=O)O` (stereo not given), the cell viability in the assay on DLD1 [1] turned out to be 1.02 ± 0.25; in the assay with HCT116, 1.2 ± 0.18; in the assay on SW480 [2], 1.105 ± 0.0071. Also, the “TCF/Wnt firefly luciferase reporter signal” value in the assay on DLD1 [3] amounted to 1.06 ± 0.099; in the assay with SW480 [4], 1.04 ± 0.058.

In the case of `C[C@H]1C[C@H]2[C@@H]3CCC4=CC(=O)C=C[C@]4(C)[C@@]3(F)[C@@H](O)C[C@]2(C)[C@@]1(O)C(=O)CO`, the figures for the cell viability in the assay with DLD1 [1], in the assay on HCT116 and with SW480 [2] were 0.973 ± 0.0099, 1.03 ± 0.086 and 1.01 ± 0.016, respectively. Further, the “TCF/Wnt firefly luciferase reporter signal” value was 0.938 ± 0.027 in the assay with DLD1 [3] and 0.953 ± 0.0028 in the assay on SW480 [4].

For `Nc1ccc(C(=O)Oc2ccccc2)c(O)c1`, the cell viability came out at 1.05 ± 0.096 in the assay with DLD1 [1], 1.16 ± 0.064 in the assay with HCT116 and 1.05 ± 0.042 with SW480 [2]. Further, the “TCF/Wnt firefly luciferase reporter signal” value amounted to 1.08 ± 0.14 in the assay on DLD1 [3] and 1.03 ± 0.035 with SW480 [4].

On to `CO[C@H]1O[C@H](CO)C(O[C@@H]2OC(C(=O)O)[C@@H](O[C@H]3O[C@H](COS(=O)(=O)O)C(O[C@@H]4OC(C(=O)O)[C@@H](O[C@H]5O[C@H](CO)C(O[C@@H]6OC(C(=O)O)[C@@H](O[C@H]7O[C@H](COS(=O)(=O)O)C(O[C@@H]8OC(C(=O)O)=C[C@H](O)C8OS(=O)(=O)O)[C@H](O)[C@H]7NC(C)=O)[C@H](O)[C@H]6O)[C@H](O)[C@H]5NC(C)=O)[C@H](O)[C@H]4O)[C@H](O)[C@H]3NC(C)=O)[C@H](O)[C@H]2O)[C@H](O)[C@H]1NC(C)=O` (stereo not given in full), for which the cell viability in the assay on DLD1 [1] turned out to be 0.988 ± 0.032; in the assay on HCT116, 1.05 ± 0.1; with SW480 [2] it was 1.025 ± 0.0071. The “TCF/Wnt firefly luciferase reporter signal” value in the assay on DLD1 [3] stood at 0.977 ± 0.2; with SW480 [4] it was 0.98 ± 0.043.
